Only some compounds are listed: those with a hit (about 2.4% of all), similar ones and a draw of the others.
D2 ag-1 – activates the human D2 dopamine receptor. P14416. DiscoveRx PathHunter D2 beta-arrestin, luminescence, 90 min; 100% = 57 uM dopamine signal. activation, % (test concentration not listed). actives 0.084% (n = 360,000). AID 624465; in the data active = activation above about 40%; inconclusive = between about 15% and that limit
Target sequence (P14416 whole entry, looked up): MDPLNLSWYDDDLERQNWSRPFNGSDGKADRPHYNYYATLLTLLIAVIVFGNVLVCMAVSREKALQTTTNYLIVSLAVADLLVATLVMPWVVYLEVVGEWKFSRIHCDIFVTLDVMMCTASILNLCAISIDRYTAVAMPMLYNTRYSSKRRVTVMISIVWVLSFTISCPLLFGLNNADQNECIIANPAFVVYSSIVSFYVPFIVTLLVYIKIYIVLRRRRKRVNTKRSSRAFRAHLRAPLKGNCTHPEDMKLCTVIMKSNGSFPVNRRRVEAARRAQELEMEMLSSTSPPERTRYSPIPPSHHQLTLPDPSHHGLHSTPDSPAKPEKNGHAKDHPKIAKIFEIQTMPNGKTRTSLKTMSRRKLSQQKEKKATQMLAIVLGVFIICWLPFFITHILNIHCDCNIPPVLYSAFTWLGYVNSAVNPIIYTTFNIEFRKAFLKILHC
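DiscoveRx PathHunter D2 beta-arrestin cells (2,100/well) attached overnight, then compound-stimulated 90 min at 37 C in HBSS/10 mM HEPES/0.1% Tween-20 buffer; beta-galactosidase complementation read by luminescence after 1 h at ambient temperature. Dopamine 57 uM final (EC100) as control.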
D2 ag-2 – D2 dopamine receptor (human) agonism; AID 485358; HEK293 T-REx D2 cells, calcium flux agonist mode; P14416; actives 0.53% (n = 340,000); activation, % at 2 µM;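 active = activation over 3 SD above normal in the single-dose calcium agonist read, cut at about 30% in these data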; also: 0% is about no effect
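Calcium-flux readout, 1 cycle/sec over 180 s following compound pin transfer, in inducible HEK293 Trex D2 cells (force-coupled); dopamine controls included. Positive calcium responses during this window marked compounds as potential agonists.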
D2 PAM-1 – positively modulates the human D2 dopamine receptor allosterically | P14416 | HEK293 T-REx D2, calcium flux, EC20 dopamine potentiation | potentiation, % at 10 µM | actives 0.34% (n = 340,000);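 active = potentiation over 3 SD above the plate norm, cut at about 30% in these data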; also: 0% is about no effect
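Cells plated with tetracycline inducer and held overnight at 30 C; calcium dye loaded 30–90 min at room temperature; baseline taken, compound added and read 180 s; EC20 dopamine then added and read 180 s.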
D2 PAM-2 – human D2 receptor positive allosteric modulation. P14416. DiscoveRx D2 beta-arrestin cells, luminescence, 90 min; 100% = 57 uM dopamine signal. potentiation, % (test concentration not listed). actives 0.23% (n = 360,000); in the data active = potentiation above about 50%; inconclusive = mostly about 30% to 49%
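D2 cells co-treated with compound plus 50 nM dopamine (EC20) for 90 min at 37 deg C to detect potentiation. Beta-arrestin recruitment was read as enzyme-fragment luminescence after 1 h at ambient temperature. Full response was set by 57 uM dopamine.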
D2 antagonist – antagonizes the human D2 dopamine receptor. inhibition, % at 10 µM. P14416. actives 2% (n = 340,000). HEK293 TREx D2 cells, calcium flux, dopamine EC80; in the data active = inhibition above about 30%; inactive = below that, where a call was filed; also: 0% is about no effect
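In this primary screen, negative modulation is detected by tracking calcium flux after an EC80 dopamine challenge in inducible HEK293 T-REx D2 cells preexposed to test compound for 180 s.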
D3 arrestin ag – confirmation of human D3 dopamine receptor agonists, beta-arrestin; shares compounds with D2 ag-2; DiscoveRx D3 beta-arrestin cells, luminescence, 90 min; Potency, µM (titrated, usually from 76.9 µM), for inactives: at the highest dose activation, actives largely listed as activators; actives 4% (n = 2,300);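 also: potency is read from the fitted curve at half-maximal effect; 100% = dopamine control response; nearly all actives have a fitted effect of over 70% in size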
D2 ag-3 – activates human D2 dopamine receptor in D3 counterscreen. shares compounds with D2 ag-2. DiscoveRx PathHunter D2 beta-arrestin, luminescence, 90 min; response scale: percent relative to full dopamine signal. Potency, µM (highest dose often 76.9 µM), for inactives: top-dose activation, hits mostly activators. actives 5.9% (n = 2,300). AID 720507; also: potency is read from the fitted curve at half-maximal effect; % of control where 0% means no effect; nearly all actives have a fitted effect of over 70% in size
The depositor's hits bear a star; ? = inconclusive; nt = no result given. Unless noted, calls follow the shape of the dose curve; as a rule, active = well fitted activation curve with a large enough effect; inconclusive = small, poorly fitted or top-dose-only effect; inactive = flat fitted curve, though single readings scatter.

SMILES	D2 ag-1	D2 ag-2	D2 PAM-1	D2 PAM-2	D2 antagonist	D3 arrestin ag	D2 ag-3
Cc1ccc(S(=O)(=O)N2CCOCC2)cc1NC(=O)CNCc1ccccn1	?	51.6*	-12.4	-4.4	32.7*	7.94µM*	?
COc1ccccc1N1CCN(CC(=O)Nc2ccc(CN3CCCCC3)cc2)CC1	11.8	31.2*	-23.9	-8.8	39.1*	-7.3%	12.7%
COc1ccc(N(Cc2cc3ccccc3[nH]c2=O)S(=O)(=O)c2ccc(OC)cc2)cc1	-2.3	-1.7	-23.7	-43.8	9.5	nt	nt
O=C1CN(C(=O)COc2ncnc3ccccc23)c2ccccc2N1	-3.2	-0.4	3.3	-16.2	-10.0	nt	nt
O=C1C[C@@H]2c3c(cccc3CN1Cc1ccc(F)cc1)C[C@@H](O)[C@H]2O	-3.2	1.2	5.2	-6.7	-3.5	-4.5%	-3.0%
COC(=O)c1ccc(CN2CCC(CO)(CCOc3ccccc3)CC2)cc1	-7.3	nt	-25.1	-4.7	nt	nt	nt
CCCN(C(=O)CSc1nc(C2CC2)n(-c2ccccc2)n1)C1CCS(=O)(=O)C1 (stereo not given)	0.1	-0.5	-8.0	-3.9	16.6	nt	nt
COc1ccc(NC(=O)C2CCN(S(=O)(=O)c3cccc4nonc34)CC2)cc1OC	-0.5	0.6	2.9	-3.1	-13.3	nt	nt
CC1CCCN(c2nc3c(c(=O)[nH]c(=O)n3C)n2CCSc2nc3ccccc3o2)C1 (stereo not given)	-2.6	0.6	12.1	-2.7	6.3	nt	nt
O=C(NCC(=O)N(c1cccnc1)C(C(=O)NC1CCCCC1)c1ccccc1F)c1ccco1 (stereo not given)	-4.4	-0.5	3.2	-2.8	14.7	nt	nt
CC(CCc1ccccc1)NCC#N (stereo not given)	8.3	56.7*	-17.4	-7.8	33.6*	8.0%	6.5%
CC(C)OCC(O)CS(=O)(=O)Cc1ccccc1 (stereo not given)	-3.1	57.7*	-25.8	-4.7	8.1	-7.5%	-5.9%
Cc1cccc2cc(CNCC3CCCO3)c(Cl)nc12 (stereo not given)	8.4	44.9*	-23.1	-5.6	11.7	4.1%	19.6%
Cc1c(Cc2ccccc2)c(=O)oc2c(O)c(O)ccc12	9.6	54.1*	-12.8	18.1	33.8*	?	23.4%
Cc1cc(Br)ccc1NC(=O)CN(C)C(=O)c1ccc(-n2cncn2)c([N+](=O)[O-])c1	4.0	-0.6	-1.2	-4.5	-26.9	-0.9%	1.3%
CCN(CC)CCCNC(=O)CCc1c(C)nc2c(c1C)c(=O)n(C)c(=O)n2C	nt	0.0	-3.1	nt	nt	nt	nt
CCN(CC)S(=O)(=O)c1ccc(C)c(NC(=O)CNCc2ccccc2OC)c1	?	81.7*	-31.5	0.7	96.3*	?	?
CCC/C(=C1/c2ccccc2C(=O)N1c1ccccc1)c1ccc2c(c1)OCO2	3.3	-1.2	-0.6	-1.3	-10.6	-10.4%	-3.1%
O=C(CCN1CCN(c2ccc(F)cc2)CC1)Nc1ccccc1F	1.5	35.3*	-36.8	-17.1	65.4*	3.6%	-1.2%
CC(=O)c1cccc(CN2CCCC(N3CCN(c4ccccc4F)CC3)C2)c1 (stereo not given)	11.7	nt	-28.0	-0.8	nt	8.3%	?
O=C(O)c1ccccc1C(=O)N1CC=C(c2ccccc2)CC1	0.3	29.1	-17.8	-29.6	3.7	-3.1%	5.5%
CCOc1ccc(-c2nn(CC(=O)NC3CCCC3)c3c2cnc2ccc(F)cc23)cc1	nt	-0.8	10.3	nt	nt	nt	nt
Cc1cccc(C(=O)NC(=S)NNC(=O)c2ccc(Cl)cc2)c1	-2.2	74.7*	-15.3	-15.8	-0.9	-12.7%	-9.1%
COc1ccc(/C=C/c2c(-c3ccc(OC)cc3)oc3ccccc23)cc1	-1.7	0.9	-2.4	-6.2	7.9	nt	nt
O=C(COc1cc(F)ccc1[N+](=O)[O-])Nc1cc(S(=O)(=O)N2CCCC2)ccc1Cl	3.0	-0.1	-1.3	-16.1	-14.4	nt	nt
SMILES	D2 ag-1	D2 ag-2	D2 PAM-1	D2 PAM-2	D2 antagonist	D3 arrestin ag	D2 ag-3
CCN(CC)S(=O)(=O)c1cc(NC(=O)c2ccc(-n3cncn3)c([N+](=O)[O-])c2)ccc1C	5.7	56.9*	-19.0	7.7	-18.7	20.1%	16.6%
O=C(NCCS(=O)(=O)N1CCN(c2ccccc2)CC1)C1CC(=O)N(c2ccccc2)C1 (stereo not given)	-0.4	-0.1	13.0	-3.5	-2.1	-4.5%	-1.1%
C/C(=N\NC(=O)c1ccc(Cn2cc(Br)cn2)o1)c1cccc(NC(=O)C(C)(C)C)c1	-0.6	2.0	-5.4	22.5	7.9	nt	nt
COc1ccc(OCC(O)CNCCOc2ccccc2OC)c(C(C)(C)C)c1 (stereo not given)	2.5	44.6*	-20.5	-10.1	71.2*	22.2%	18.9%
O=C(COc1ccc(Br)cc1)NNC(=O)c1ccc(-n2cncn2)c([N+](=O)[O-])c1	-3.4	0.1	2.4	4.9	17.7	29.4%	2.2%
O=C(CCN1CCN(S(=O)(=O)c2ccc(F)cc2)CC1)Nc1ccccc1F	-1.1	-0.4	7.4	-8.5	-18.1	nt	nt
CCSC1=N/C(=C\c2ccc3c(c2)OCO3)C(=O)S1	1.0	0.8	-4.9	6.1	30.4*	6.7%	-1.0%
CCc1nc2nc(C)c(NS(=O)(=O)c3ccc(F)c(C)c3)c(=O)n2[nH]1	nt	-0.1	-0.8	nt	nt	nt	nt
COc1ccc(N2C(S)=C(C#N)C(=O)NC2c2ccco2)cc1 (stereo not given)	3.1	50.0*	-19.9	-6.1	8.7	1.1%	-2.5%
CCOc1ccccc1CNC(=O)CCC(=O)N1CCSc2ccccc21	nt	-0.2	1.4	nt	nt	nt	nt
C#CCNC(=O)C1=C[C@@H](c2ccc(C#C)cc2)[C@H](CCCO)[C@@H](OCC)O1	0.8	0.4	1.0	9.9	31.9*	4.6%	-2.7%
O=C1C2CCCN2C(=O)N1CCN1CCN(c2ccccc2)CC1 (stereo not given)	3.3	42.0*	1.6	-23.2	70.8*	-16.7%	3.5%
CC(OC(=O)Cn1cnc2ccccc2c1=O)C(=O)NCc1ccccc1 (stereo not given)	-1.2	49.3*	-19.5	-3.4	8.2	-8.1%	-1.8%
CN(C)CC(C)(C)CNC(=O)C1CCN(CCCc2ccccc2)CC1	?	48.0*	1.5	-0.2	31.3*	9.5%	17.5%
O=C(NC1CCCC1)C(c1ccc(F)cc1)N(C(=O)Cc1cccs1)c1ccc2c(c1)OCCO2 (stereo not given)	0.2	0.3	-1.4	-2.7	4.9	nt	nt
COc1ccc(Oc2ncc(CN3CCN(c4ccccc4)CC3)s2)cc1	41.6*	72.1*	-26.9	26.7	76.3*	?	5.62µM*
Cc1nn(Cc2ccc(Cl)cc2)c(C)c1NC(=O)c1cc(-c2ccco2)on1	1.6	-0.1	-3.6	-3.2	-12.2	nt	nt

High-throughput results (PubChem BioAssay)
